{
  "source": "PubChem BioAssay (NCI)",
  "note": "Several values for one entry are separate records, joined by “and”; a condition that tells them apart may be missing. Identical values can stand only once. This is part of a sample that, as a whole, favours compounds with a hit. Of some 83,000 tested, about 20% had one in any assay.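 Activity criterion: percent growth below 10, measured after cells in 96-well plates were exposed to a single compound concentration for 48 hours.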 Activity calls are given as the source filed them.",
  "data": [
    {"test_system": "NCI-H522 lung", "assay": "NCI-60 one-dose screen, 48 h (100 = growth as untreated, 0 = no growth, -100 = all killed)", "settings": "10 µM unless noted", "values": [
      {"smiles": "O=c1ccc(Cn2c(C(F)(F)F)cc3c(Cl)ncnc32)c[nH]1", "growth": "-77.1% (active)"},
      {"smiles": "CC[C@]12C=CCN3CC[C@]4(C(=C(C(=O)OC)C1)Nc1cc(OC)c([C@@H]5[C@H]6O[C@H]6[C@@]6(CC)CC(C(=O)OC)=C7Nc8cc(O)ccc8[C@@]78CCN5[C@@H]68)cc14)[C@@H]32", "growth": "-31.2% (active)"},
      {"smiles": "COc1ccc2[nH]cc(-c3cc4nc(-c5cn(C)c6ncccc56)cc(N)n4n3)c2c1", "growth": "-58.7% (active)"},
      {"smiles": "COc1ccc2[nH]c(=O)cc(-n3ncc(C(=O)/C=C/c4cc(OC)c(OC)c(OC)c4)c3C)c2c1", "growth": "-81.1% (active)"},
      {"smiles": "COc1ccc(/C=C/c2nc3ccccc3n3c(-c4cccc([N+](=O)[O-])c4)nnc23)cc1", "growth": "-72.7% (active)"},
      {"smiles": "O=C(Nc1ccc(Cl)c(C(F)(F)F)c1)N1CCN(c2cc(-c3cn(-c4ccccc4)nc3-c3cccc(O)c3)ccn2)CC1", "growth": "-17.3% (active)"},
      {"smiles": "O=C1Nc2ccccc2/C1=C/C(=O)c1cc2ccccc2oc1=O", "growth": "-34.9% (active)"},
      {"smiles": "CN1CCN(C(=O)Oc2cc3c(c4ccccc24)[C@H](CCl)CN3C(=O)c2cc3cc(OCCCN4CCC4)ccc3[nH]2)[C@H]2CSSC[C@H]21", "growth": "-54.8% (active)"},
      {"smiles": "NS(=O)(=O)c1ccc(Nc2nc(N/N=C/c3cc(Br)c(O)c(Br)c3)nc(Nc3ccccc3)n2)cc1", "growth": "49.4% (inactive)"},
      {"smiles": "COc1ccc2c(c1)C(Sc1ccc(Cl)cc1)c1c(nc(N)c(C#N)c1N)O2", "note": "(configuration not stated)", "growth": "54.5% (inactive)"},
      {"smiles": "CS(=O)(=O)Nc1cccc(-n2c(COc3ccc(OC(F)(F)F)cc3)nc3ccccc32)c1", "growth": "84.8% (inactive) and 101% (inactive)"},
      {"smiles": "OCCn1cc(-c2nc3ccc4[nH]ncc4c3c3c2CCCC3)cn1", "growth": "38.9% (inactive)"},
      {"smiles": "Cn1cc(-c2cc(N)n3nc(-c4c[nH]c5ccc(F)cc45)cc3n2)c2cccnc21", "growth": "-68.8% (active)"},
      {"smiles": "COc1ccc2c(c1)N=c1c-2cc2c(O)[nH]c(=S)n2c1=O", "growth": "-9.92% (active)"},
      {"smiles": "O=C(NN1C(=O)/C(=C/C=C/c2ccc([N+](=O)[O-])o2)SC1=S)c1ccncc1", "growth": "-83.8% (active)"},
      {"smiles": "Cn1cc(-c2cc(N)n3nc(-c4c[nH]c5ccccc45)cc3n2)c2cc(Br)ccc21", "growth": "-74.7% (active)"},
      {"smiles": "Cn1cc(-c2cc(N)n3nc(-c4c[nH]c5ccccc45)cc3n2)c2ccccc21", "growth": "-85.1% (active)"},
      {"smiles": "O=C1c2cccc3c(N4CCN(c5ccccc5)CC4)ccc(c23)C(=O)N1c1cccc(-c2nn(-c3ccccc3)cc2-c2nc3ccccc3s2)c1", "growth": "108% (inactive)"},
      {"smiles": "O=C(c1ccc(O)cc1)C1[C@H](c2ccccc2Br)[C@@H](c2ccccc2)NC12C(=O)Nc1ccccc12", "note": "(some centres not stated)", "growth": "-21.1% (active)"},
      {"smiles": "COc1ccc(-c2cc(C(=O)N=Nc3c(O)[nH]c4ccc(Cl)cc34)c3ccccc3n2)cc1", "growth": "-16.1% (active)"},
      {"smiles": "CC(C)(C)OC(=O)N1CCC2(CC1)Oc1ccccc1[C@H]1CC(c3ccc(Br)cc3)=NN12", "growth": "74.4% (inactive)"},
      {"smiles": "Cc1cc(C(NC(=O)CCCCCNc2cccc3c2C(=O)N(C2CCC(=O)CC2=O)C3=O)c2cccc(N(C)C)c2)c(O)c2ncccc12", "note": "(configuration not stated)", "growth": "13% (inactive)"},
      {"smiles": "O=C(c1ccc(O)cc1)C1[C@H](c2ccc(Cl)cc2)[C@@H](c2ccccc2)NC12C(=O)Nc1ccc(Br)cc12", "note": "(some centres not stated)", "growth": "-20.8% (active)"},
      {"smiles": "Cc1ccc(C(=O)C[n+]2cccc3c4ccccc4ccc32)cc1", "growth": "22.1% (inactive)"},
      {"smiles": "C#CCN(C)CCCOc1ccc(N(CC)C(=O)c2cc(C(C)C)c(O)cc2O)cc1Cl", "growth": "-14.9% (active)"},
      {"smiles": "O=C(OCCOCCO)N(c1cccc(Br)c1)c1nc(SCCN2CCOCC2)nc2c1cnn2CC(Cl)c1ccc(Br)cc1", "note": "(configuration not stated)", "growth": "-40.9% (active)"},
      {"smiles": "COc1ccc(-c2nc3ccc(-c4nnc(SCC(=O)Nc5ccc(/C(C)=N\\O)cc5)o4)cc3[nH]2)cc1", "growth": "40.1% (inactive)"},
      {"smiles": "Clc1ccc2c(NCCNC34CC5CC(CC(C5)C3)C4)ccnc2c1", "growth": "-76.7% (active)"},
      {"smiles": "CCOc1ccc(-c2cc(-c3cc(C(C)C)c(O)cc3C)nn2-c2ccc(S(N)(=O)=O)cc2)cc1", "growth": "1.3% (active)"},
      {"smiles": "Cc1ccc(N=Nc2c(N)nn3c(-c4cc5cc(Br)ccc5oc4=O)ccnc23)cc1", "growth": "11.7% (inactive)"},
      {"smiles": "COc1ccc(SC2c3cc(OC)ccc3Oc3nc(N)c(C#N)c(N)c32)cc1", "note": "(configuration not stated)", "growth": "78.4% (inactive)"},
      {"smiles": "O=C1Nc2ccc(F)cc2/C1=C/C(=O)c1cc2ccccc2oc1=O", "growth": "-7.22% (active)"},
      {"smiles": "COc1ccc2[nH]cc(-c3cc(N)n4nc(-c5c[nH]c6ccccc56)cc4n3)c2c1", "growth": "-65.3% (active)"},
      {"smiles": "O=C1Nc2cc(-c3ccc(NS(=O)(=O)c4ccc(F)c(Cl)c4)cc3)ccc2/C1=C/c1ccc[nH]1", "growth": "6.92% (active)"},
      {"smiles": "CCOC(=O)/C(F)=C/C1CC1C1CCN(C(=O)OC(C)(C)C)CC1", "note": "(configuration not stated)", "growth": "104% (inactive)"},
      {"smiles": "CN1CCN(CCS(=O)(=O)Nc2cc(-c3ccc4ncnc(Nc5ccc(F)c(Cl)c5)c4c3)cnc2Cl)CC1", "growth": "10.1% (inactive)"},
      {"smiles": "N#Cc1cc(-c2ccc3ncnc(N4CCc5cc(F)c(Cl)cc54)c3c2)cnc1N", "growth": "46% (inactive)"}
    ]}
  ]
}
